Molecules are shown by their SMILES. Results filed as inconclusive are left out. Activity calls are given as the source filed them. How the source made its calls: active means hit-call score of the fitted dose curve at least 0.9, where 1 is the maximum; inconclusive means response in the unintended direction; inactive means score below 0.9.

PGR (gene 5241), sequence (P06401 whole entry, looked up): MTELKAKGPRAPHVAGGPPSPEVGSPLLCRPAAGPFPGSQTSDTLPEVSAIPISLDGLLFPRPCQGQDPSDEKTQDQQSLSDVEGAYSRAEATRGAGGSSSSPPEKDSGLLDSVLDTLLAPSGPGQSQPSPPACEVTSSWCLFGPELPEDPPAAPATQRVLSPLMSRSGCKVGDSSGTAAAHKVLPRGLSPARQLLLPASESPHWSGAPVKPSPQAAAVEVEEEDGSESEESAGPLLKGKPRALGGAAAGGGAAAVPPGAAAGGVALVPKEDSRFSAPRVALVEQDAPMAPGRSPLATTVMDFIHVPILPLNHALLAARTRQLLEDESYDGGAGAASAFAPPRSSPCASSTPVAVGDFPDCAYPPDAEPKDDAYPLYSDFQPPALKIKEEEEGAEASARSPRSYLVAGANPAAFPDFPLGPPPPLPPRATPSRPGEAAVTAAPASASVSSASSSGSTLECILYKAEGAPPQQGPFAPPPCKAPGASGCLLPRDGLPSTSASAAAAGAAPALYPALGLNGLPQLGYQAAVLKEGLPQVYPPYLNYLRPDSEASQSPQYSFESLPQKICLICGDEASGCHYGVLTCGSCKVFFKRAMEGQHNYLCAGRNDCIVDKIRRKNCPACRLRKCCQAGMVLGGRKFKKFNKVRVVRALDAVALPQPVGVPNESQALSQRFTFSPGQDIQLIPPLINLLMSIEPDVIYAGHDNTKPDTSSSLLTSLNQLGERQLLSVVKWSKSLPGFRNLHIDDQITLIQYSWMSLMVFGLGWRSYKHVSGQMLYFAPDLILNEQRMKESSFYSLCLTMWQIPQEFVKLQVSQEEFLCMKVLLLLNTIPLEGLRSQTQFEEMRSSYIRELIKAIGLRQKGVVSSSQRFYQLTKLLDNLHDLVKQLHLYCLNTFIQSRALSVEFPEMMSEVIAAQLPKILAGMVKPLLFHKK

This assay concerns the target PGR (gene 5241) (UniProt P06401). Nature of the assay: TOX21_PR_LUC_Followup_Antagonist: Tox21 HEK293 Progesterone Receptor (PR) Antagonism Luciferase Follow-Up Assay (AID 2283938).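 Further: curve fitted upward as signal gain over DMSO baseline despite antagonist label.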 The source says:
TOX21_PR_LUC_Followup is a secondary assay for specificity for the TOX21_PR_BLA_Agonist assay. To differentiate true PR agonists from cytotoxic substances, this follow up assay is multiplexed with a cell viability assay.TOX21_PR_LUC_Followup_Antagonist is one of one assay component(s) measured or calculated from the TOX21_PR_LUC_Followup assay. It is designed to make measurements of luciferase induction, a form of inducible reporter, as detected with bioluminescence signals by CellTiter-Glo Luciferase-coupled ATP quantitation technologyData from the assay component TOX21_PR_LUC_Followup_Antagonist was analyzed into 1 assay endpoint. This assay endpoint, TOX21_PR_LUC_Followup_Antagonist, was analyzed in the positive analysis fitting direction relative to DMSO as the negative control and baseline of activity. Using a type of inducible reporter, gain-of-signal activity can be used to understand changes in the reporter gene as they relate to the gene NR3C3. Furthermore, this assay endpoint can be referred to as a primary readout, because the performed assay has only produced 1 assay endpoint. To generalize the intended target to other relatable targets, this assay endpoint is annotated to the nuclear receptor target family, where the subfamily is steroidal.
Quality Control Precautions: Maintain cells below 85-90% confluence in culture medium. For assay purpose, the cells should be cultured in assay medium with 10% charcoal stripped FBS for 5 days with alternate day medium changed to fresh medium. Especially while in assay culture, the cells should not reach more than 85% confluence as they would become harder to detach if they reach over confluence.Assay Protocol: HEK293-PR-A-luc cells were dispensed at 3,000 cells/5 uL/well of culture medium into white wall/solid-bottom 1536-well plates using a Multidrop Combi (ThermoFisher Scientific, Waltham, MA) dispenser. After the assay plates were incubated at 37C and […] for 5 h, 23 nL of compounds dissolved in DMSO, positive controls or DMSO only was transferred to the assay plate by a Pintool station (Kalypsys, San Diego, CA). The plates were incubated at 37C and […] for 16 h. Then 4 uL of ONE-Glo reagent (Promega, Madison, WI) was added to each plate using a BioRAPTR Flying Reagent Dispenser (FRD) workstation (Beckman Coulter, Indianapolis, IN, USA) and luminescence was quantified on a ViewLux (PerkinElmer, Shelton, CT) plate reader after 30 min incubation at room temperature.
Turning to `C[C@]12CC[C@H]3[C@@H](CCC4=CC(=O)CC[C@@H]43)[C@@H]1CC[C@@H]2OC(=O)CCc1ccccc1`, the outcome was inactive. `CCC(=O)O[C@@H]1C=C2CCC3C(CCC4(C)C3CC[C@@H]4OC(=O)CC)C2CC1` (some centres not stated): the outcome was inactive. As usually defined, the AC50 is the concentration giving half of the maximal activity seen. For `CCOP(=S)(OCC)Oc1cc(Cl)c(Br)cc1Cl`, the AC50 is 5.76 µM (active). For `CC(=O)O[C@H]1CC[C@@]2(C)C(=CC[C@@H]3[C@@H]2CC[C@]2(C)C(=O)CC[C@@H]32)C1`, the outcome was inactive. On the same count and under the same terms, with `Nc1ccc(Cl)cc1C(=O)c1ccccc1F` the entry was “inactive”. Still for that read-out and setting: the value for `C[C@]12CC[C@H]3[C@@H](CCC4=CC(=O)CC[C@@H]43)[C@@H]1CC[C@@H]2OC(=O)CCC1CCCCC1` was “inactive”.

Regarding `C[C@]12CCC(=O)C(O)=C1CC[C@@H]1[C@@H]2CC[C@]2(C)C(=O)CC[C@@H]12`, the compound was called inactive.

Regarding `CC[C@]1(O)CC[C@H]2[C@@H]3CCC4=CCCC[C@@H]4[C@H]3CC[C@@]21C`, the compound was classed as inactive.

As to `CC(C)(c1cc(Cl)c(O)c(Cl)c1)c1cc(Cl)c(O)c(Cl)c1`, the concentration at half-maximal activity (AC50) was 17.2 µM (active).

As to `C[C@]12C/C(=C/O)C(=O)C[C@@H]1CC[C@@H]1[C@@H]2CC[C@@]2(C)[C@H]1CC[C@]2(C)O`, the outcome was inactive. On to `C[C@H]1CCC[C@H](O)CCCCCc2cc(O)cc(O)c2C(=O)O1`, for which the AC50 is 10.1 µM (active). For the compound `O=C1CN=C(c2ccccc2)c2cc(Cl)ccc2N1CC1CC1`, the compound was called inactive. For the compound `O=C(CBr)Nc1ccc(Cl)cc1C(=O)c1ccccc1F`, the outcome was inactive. The same measure, in the same setting: with `C[C@]1(O)CC[C@H]2[C@@H]3CCC4=CC(=O)CC[C@]4(C)[C@@]3(F)[C@@H](O)C[C@@]21C` the entry was “inactive”; with `C[C@]12CC[C@H]3[C@@H](CC[C@@]45O[C@@H]4C(O)=C(C#N)C[C@]35C)[C@@H]1CC[C@@H]2O`, “inactive”. Same read-out and setting: the value for `C#C[C@]1(O)CC[C@H]2[C@@H]3CCC4=CC(=O)CCC4=C3C=C[C@@]21CC` was “inactive”. Take `O=[N+]([O-])c1ccc2ccc3cccc4ccc1c2c34`: the AC50 is 13 µM (active). Consider `CCC1COC(Cn2cncn2)(c2ccc(Cl)cc2Cl)O1` (configuration not stated), for which the AC50 was 36.3 µM (active). On to `CCOC(=O)C1(c2ccccc2)CCN(CCC(C#N)(c2ccccc2)c2ccccc2)CC1`, for which the compound was called inactive.

Turning to `C[C@]12Cc3nonc3C[C@@H]1CC[C@@H]1[C@@H]2CC[C@@]2(C)[C@H]1CC[C@]2(C)O`, the compound was classed as inactive. Regarding `C=CC[C@]1(O)CC[C@H]2[C@@H]3CCC4=CC(=O)CCC4=C3C=C[C@@]21C`, the result was inactive. Take `C[C@]12C=CC(=O)C=C1CC[C@@H]1[C@@H]2CC[C@@]2(C)[C@H]1CC[C@]2(C)O`: the compound was classed as inactive. For `C[C@]12CC[C@H]3[C@@H](CCC4=CC(=O)CC[C@@H]43)[C@@H]1CC[C@@H]2O`, the compound was called inactive. On to `N#Cc1cc(I)c(O)c(I)c1`, for which the AC50 is 29.9 µM (active).

Consider `CC1COC2(c3ccccc3Cl)c3cc(Cl)ccc3NC(=O)CN12` (configuration not stated), for which the compound was classed as inactive. The same measure, in the same setting: with `C[C@]12Cc3cn[nH]c3C[C@@H]1CC[C@@H]1[C@@H]2CC[C@@]2(C)[C@H]1CC[C@]2(C)O` the entry was “inactive”; with `O=C1C(Cl)C(CCl)CN1c1cccc(C(F)(F)F)c1` (configuration not stated), “inactive”. In the case of `COP(=S)(NC(C)C)Oc1ccc(C)cc1[N+](=O)[O-]` (configuration not stated), the AC50 was 21.2 µM (active). Still for that read-out and setting: the value for `COc1ccc2c(c1OC)CN1CCc3cc4c(cc3C1C2)OCO4` (configuration not stated) was 11.5 µM (active). As to `C[C@]12CC[C@H]3[C@@H](CCC4=CC(=O)CC[C@@H]43)[C@@H]1CC[C@@H]2OC(=O)CCc1ccco1`, the outcome was inactive. Same read-out and setting: the value for `C=C1C[C@@H]2[C@H](CC[C@]3(C)C(=O)CC[C@@H]23)[C@@]2(C)C=CC(=O)C=C12` was “inactive”. For the compound `CC[C@H]1C[C@H]2[C@@H]3CCC4=CC(=O)CC[C@@H]4[C@H]3CC[C@]2(C)[C@H]1O`, the result was inactive.

The values above are taken from PubChem BioAssay (EPA / NIEHS).
